Screening results: PubChem, National Center for Advancing Translational Sciences (NCATS)
CHX counter – Cycloheximide Counterscreen for Small Molecule Inhibitors of Shiga Toxin; cell reporter, cycloheximide protein synthesis inhibition counterscreen; max response, %; 12% of 300,000 active; AID 2314, 2010; in the data active = max response mostly above about 13%, no sharp cut-off; inactive = mostly below about 14%; note: read at 38.3 µM for the half of the compounds with a filed dose; 0% is about no effect
Pf growth 48h – Primary qHTS for delayed death inhibitors of the malarial parasite plastid, 48 hour incubation; P. falciparum luciferase growth in erythrocytes, 48 h; Potency, µM (doses to about 28.7 µM), for inactives: top-dose activity change, negative = inhibition, usual class: inhibitors; 5.9% of 310,000 active; AID 504832, 2011; note: potency is the fitted concentration of half-maximal effect; % is set by controls: 0 for no effect and ±100 for the full control effect
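Read-out is firefly luciferase luminescence from an integrated reporter in P. falciparum, so falling signal marks reduced parasite growth. Infected erythrocytes were at 2% hematocrit and 0.1% parasitemia (final) in Albumax-supplemented RPMI 1640.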
Pf growth 96h – Primary qHTS for delayed death inhibitors of the malarial parasite plastid, 96 hour incubation. Potency, µM (series often up to 28.7 µM), for inactives: at the top dose activity change, negative = inhibition, actives largely listed as inhibitors. P. falciparum luciferase reporter growth, 96 h. 6.9% of 320,000 active; note: potency is the fitted concentration of half-maximal effect; % is set by controls: 0 for no effect and ±100 for the full control effect
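Luminescence readout: decreased luciferase signal marks inhibited growth of reporter-expressing P. falciparum in infected red cells (2% hematocrit, 0.05% parasitemia final), exposed to compound two generations (96 h, 37 C, 5% CO2).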
NS1 inh – qHTS Assay for Inhibitors of Influenza NS1 Protein Function; Potency, µM (series often up to 46.1 µM), for inactives: at the top dose activity, positive = more growth; 0.4% of 270,000 active; calls by dose curve; note: potency is the fitted concentration of half-maximal effect; actives are rising curves; nearly all actives have a fitted effect of over 50% in size
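A cell-based growth assay was used: compounds that relieve NS1-induced slow growth of budding yeast raise OD600. Assay medium was yeast nitrogen base with ammonium sulphate and -URA supplement, pH 6.0, with 2% galactose.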
Shiga toxin inh – A qHTS for Small Molecule Inhibitors of Shiga Toxin. 9.2% of 290,000 active. inhibition, % at 38.7 µM. Vero cells, Shiga toxin protein synthesis inhibition reporter; in the data active = inhibition mostly above about 28%, no sharp cut-off; inactive = mostly below about 43%; note: 0% is about no effect
* hit, by the source's call; i = inactive; ? = inconclusive; . = no result given; [ ] = remark or other dose. Hits are enriched below; roughly 21% of the tested compounds scored in any of these assays. Unless noted, calls come from the whole dose curve; as a rule, active = well fitted inhibition curve with a large enough effect; inconclusive = small, poorly fitted or top-dose-only effect, or another doubt; inactive = no such curve, though single readings can be large or run the other way.

SMILES | CHX counter | Pf growth 48h | Pf growth 96h | NS1 inh | Shiga toxin inh
COc1ccc(NC(=O)c2cccc(-c3ccc(O)cc3)c2)cn1 | 16.6 | ? | ? | 3.7% | 42.1
CCOC(=O)Nc1cc(C)ccc1OC | -1.8 | -20.2% | -3.2% | -5.4% | -2.4
CCCC(=O)NC(=S)Nc1cccc(C(C)=O)c1 | 12.8 | 30.2% | 20.1% | -4.8% | 10.6
CCOc1cc(-c2nc(-c3ccncc3)no2)cc(OCC)c1OCC | -1.3 | 6.7% | 9.1% | 7.4% | -3.8
NC(=O)C1CCCN(C(=O)CCc2nnc(C3(c4ccc(Cl)cc4)CCC3)o2)C1 (configuration not stated) | 2.0 | ? | ? | -0.5% | 10.7
CC1Sc2ccc(S(=O)(=O)CCC(=O)NC3CCCCC3C)cc2NC1=O (configuration not stated) | -1.4 | 10.8% | 0.3% | 7.9% | -3.0
Cc1ccc(NCC(=O)N=Nc2c(O)n(C)c3ccccc23)cc1 | 15.0* | 14.3% | -22.7% | 1.1% | 56.1*
CCN(CC)S(=O)(=O)c1ccc(OC)c(NC(=O)C2CC(=O)N(c3ccc4c(c3)OCCO4)C2)c1 (configuration not stated) | -2.0 | ? | ? | -1.8% | 13.3
CCCC(=O)Nc1ccc(NC(=O)c2ccco2)cn1 | 18.1* | 81.8% | 8.28µM* | -12.3% | 27.5*
CCN(CC)Cc1c(O)ccc2c(=O)c(-c3ccccc3)coc12 | 31.0* | 53.8% | -27.1% | 13.7% | .
Cc1ccc(NC2=NCC(Cc3ccc(Br)cc3)S2)cc1 (configuration not stated) | 6.3 | ? | 20.0% | -4.1% | 26.5
Cc1cc(/C=C(\C#N)C(=O)O)c(C)n1C1CC1 | 1.4 | 2.6% | 5.2% | 24.8% | -8.0
CCC(Oc1ccccc1)C(=O)NC1CCCCCC1 (configuration not stated) | -0.9 | -15.7% | ? | -5.7% | -6.6
CCn1c(CCC(=O)Nc2nc3c(s2)CCCC3)nc2cc(S(=O)(=O)N(C)C)ccc21 | 11.9 | 0.0% | 22.4% | ? | 17.3
O=C(Nc1nccs1)c1ccc(S(=O)(=O)N2CCOCC2)cc1 | 15.2* | -6.9% | 17.5% | 3.4% | 44.2
O=C(Nc1ccc(N2CCCC2)cc1)c1cccc(F)c1 | 54.0* | -61.9% | -70.6% | -1.0% | 145.4*
CC(=O)c1cccc(NC(=S)NCCc2ccc(F)cc2)c1 | 10.2 | 1.4% | 34.9%[1.15 µM] | 4.4% | 31.1
C(=N/Nc1ccccn1)/c1cccnc1 | . | . | . | -8.7% | .
CC(=O)NCCOc1nc(N(C)C)nc(N2CCCCC2)n1 | 2.6 | 19.0% | 8.9% | 1.5% | -15.6
CC(=O)c1ccc(NC(=O)COC(=O)CCC(=O)c2cccs2)cc1 | -0.7 | 2.7% | 34.7% | -1.7% | -9.9
O=C(CSc1nnc(CN2CCOCC2)n1-c1ccccc1)N1CCc2ccccc21 | -1.9 | 3.4% | 13.1µM* | -11.3% | -12.1
CC(C)(C)OC(=O)NCCCCCNC(=O)c1[nH]cnc1C(=O)N[C@@H](CCCCNC(=O)OC(C)(C)C)C(=O)OC(C)(C)C | 6.7 | 9.28µM* | 0.0% | 8.8% | 7.4
C=CCN(C(=O)c1csnn1)C(C(=O)NC1CCCC1)c1ccc(OC)cc1 (configuration not stated) | -6.0 | -16.3% | 15.1% | 2.6% | -3.6
O=C(NC1CCCCC1)N1CCN(Cc2ccco2)CC1 | 3.3 | 1.4% | ? | 2.3% | 22.4
Cn1c(O)c(N=Nc2ccc(F)cc2)c2ccccc21 | 39.8* | i | -3.1% | . | 35.3
SMILES | CHX counter | Pf growth 48h | Pf growth 96h | NS1 inh | Shiga toxin inh
COc1ccc(Nc2nc(N)nc(COc3ccc(OC)cc3)n2)cc1 | -2.5 | 0.2% | 39.5% | 8.4% | 0.6
CCCn1c(Oc2ccccc2)nc2c1c(=O)n(C)c(=O)n2C | -2.0 | 3.7% | ? | 2.1% | -7.6
CC1CCN(S(=O)(=O)c2ccc(C(=O)Nc3nnc(-c4ccco4)o3)cc2)CC1 | -3.1 | ? | 14.7µM* | -1.8% | -13.9
Cc1ccc(C(=O)NNC(=O)c2ccc(C)cc2)cc1 | 16.4 | 28.1% | 6.8% | . | 20.3
CC(=O)Nc1ccc(OCC(O)Cn2nc(C)c(C(C)=O)c2C)cc1 (configuration not stated) | -5.0 | -1.8% | . | -1.1% | -1.4
CC(C)(C)c1ccc(C(=O)N2CCCC2c2cccs2)cc1 (configuration not stated) | -1.8 | 14.7µM* | ? | -35.8% | 3.3
O=C1c2ccccc2C(=O)N1CCSc1ncn[nH]1 | 6.5 | 10.4% | 5.4% | -3.9% | 11.7
Cc1c(/C=C/C(=O)c2ccc(O)cc2)cnn1C | 19.2* | 159.6% | 0.0% | -0.1% | 48.7*
Cc1noc(C)c1CCC(=O)NC1CCCN(Cc2ccc(CC(C)C)cc2)C1 (configuration not stated) | 8.7 | -18.8% | -12.6% | 6.0% | -3.8
COc1ccc(S(=O)(=O)N2CCc3ccccc32)cc1C(=O)Nc1ccc(C(N)=O)cc1 | . | ? | 7.38µM* | . | .
c1cc(-c2ccncc2)ccn1 | -3.6 | -4.8% | -27.8% | -7.3% | -5.9
CCn1c(O)c(N=NC(=O)CNc2ccc(C)cc2)c2ccccc21 | -3.5 | -18.8% | -17.9% | 3.2% | 30.8
Cc1cc(O)c(NC(=O)c2ccc(Br)o2)cc1C | 46.1* | 11.7µM* | 118.5% | -10.1% | 65.8*
Cc1ccc2cccc(Oc3ncnc4scc(-c5ccccc5)c34)c2n1 | -3.4 | 10.4µM* | ? | 3.9% | -9.7
O=C(Nc1ccncc1)c1cccc(S(=O)(=O)N2CCN(c3ccc(F)cc3)CC2)c1 | . | ? | 11.7µM* | . | .
CC(=O)c1c(N=CN(C)C)nc(C)nc1-c1ccccc1 | 0.8 | 33.4% | ? | 4.9% | -11.3
Cc1ccc(S/C=C\C(=O)c2ccccc2)cc1 | 44.0* | . | -25.4% | -3.8% | 78.9*
Cc1ccccc1Cc1ccc(Cl)nn1 | 0.5 | 10.4µM* | -10.0% | . | -1.5
COc1ccc(-c2cn(CCN)c(-c3ccncc3)n2)cc1 | . | -8.3% | 12.4% | . | .
c1ccc(-c2nc3c4ccccc4ccn3c2CN2CCOCC2)cc1 | 48.5* | 17.0% | 6.9% | -1.3% | 64.2*
Cc1oc(-c2ccccc2F)nc1CS(=O)(=O)CC(=O)NCCCN1CCc2ccccc2C1 | -7.1 | ? | 8.28µM* | 14.1% | -10.1
COc1c2c(nc3occc13)C(CC=C(C)C)(OC)C(OC(C)=O)CC2 (configuration not stated) | -2.7 | ? | -23.9% | 11.7% | -5.8
CCN(CC)S(=O)(=O)c1ccc(N2CCOCC2)c(NS(=O)(=O)c2cc(C(C)(C)C)ccc2C)c1 | -2.1 | 0.0828µM* | ? | ? | -5.5
O=C(O)/C(=C\C(=O)c1ccccc1)Nc1ccccc1 | 51.4* | 144.2% | 97.5% | 9.3% | 83.5*
CC(C)Nc1nnc(SCC(=O)Nc2sccc2C#N)s1 | . | -0.1% | ? | . | .
Cc1cc(F)ccc1S(=O)(=O)Nc1ccccc1C(=O)NC1CCN(Cc2ccccc2)CC1 | . | 2.94µM* | 3.29µM* | . | .
Cc1cccc(NC(=S)NCc2ccccn2)c1 | 27.7 | -0.9% | 39.8% | -9.8% | 42.0
